Test results published in PubChem BioAssay AID977606 (Broad Institute, 2014).
About 430 (29%) of roughly 1,500 compounds were called active. No rule for the calls is given here. Only a sample is shown. Entries that show only a call come without a potency. Potency and affinity values are given separately.

Experiment: insulin secretion activators without glucose, dose response, counter-screen for glucose-dependent insulin secretion activators, cell-based, INS-1E, Gaussia luciferase, luminescence, cherry-pick (AID 977606)
Conditions: INS-1E Gaussia luciferase insulin secretion, no glucose, 100% = twice neutral-control luminescence; series mostly up to 35 µM

| SMILES | outcome |
| --- | --- |
| Cc1cc(C)n2ncc(-c3cccc(Br)c3)c2n1 | inactive |
| CCN(CC)C(=O)Cn1c(=O)oc2ccccc21 | inactive |
| COC(=O)N1CCCCC1c1cc(C(=O)NCc2ccc(Cl)c(Cl)c2)no1 (stereo not drawn) | inactive |
| c1ccc2c(N3CCCCC3)nc(N3CCCC3)nc2c1 | inactive |
| CCOC(=O)c1nc(-c2ccccc2)oc1N(C)C | inactive |
| CCOC(=O)c1sc2nc(C)[nH]c(=O)c2c1C | inactive |
| COc1ccc(Cc2nnc(-c3ccccc3)o2)cc1 | inactive |
| CCCc1nc2n[nH]c(N)c2c2c1COC(C)(C)C2 | inactive |
| O=C(COc1nncc2ccccc12)NCC(F)(F)F | inactive |
| O=C(c1cccc(F)c1)N1CCCc2ccccc21 | inactive |
| CCOc1ccc(CCNC(=O)COc2cccc(-n3cnnn3)c2)cc1OCC | inactive |
| COCc1ccc(C(=O)NC2CCSc3ccccc32)cc1 (stereo not drawn) | inactive |
| COc1ccc(-c2ccc(=O)n(CC(=O)NC3CCc4ccccc43)n2)cc1OC (stereo not drawn) | inactive |
| CCOc1ccc(C(=O)NCC(=O)OCCN2C(=O)c3ccccc3C2=O)cc1OCC | inactive |
| CCOc1ncccc1C(=O)Nc1ncc(C)s1 | inactive |
| Cc1cc(NCc2ccccn2)nc2ccccc12 | inactive |
| O=C(O)CCCC(=O)N1CCN(c2nc(-c3ccccc3)c3ccccc3n2)CC1 | inactive |
| C/C=C1\COC(C(=O)NCc2ccccc2)(C(F)(F)F)C=C1C=C1CCCCC1 (stereo not drawn) | inactive |
| CC1=NS(=O)(=O)NC(C)(C)C1 | inactive |
| COc1ccc(C2=Nn3c(nnc3-c3ccccc3OC)SC2)cc1OC1CCOC1 (stereo not drawn) | inactive |
| Cc1ccc2nc(N/N=C/c3ccccc3C#N)nc(-c3ccccc3)c2c1 | inactive |
| Cc1ccc2nc(Cl)nc(-c3ccccc3)c2c1 | inactive |
| CCOc1ccc(CCNC(=O)CCNC(=O)c2ccco2)cc1OCC | inactive |

| SMILES | outcome |
| --- | --- |
| COc1ccc(CCNC(=O)CCc2ccccc2)cc1OC | inactive |
| COc1ccc(CCNC(=O)CCc2ccccc2O)cc1OC | inactive |
| N=c1n(CCN2CCCCC2)c2ccccc2n1CC(O)COc1ccccc1 (stereo not drawn) | inactive |
| Clc1cc(NC2CCCCC2)ncn1 | inactive |
| COc1cccc(-c2cc(C(F)(F)F)nc(-n3cncn3)n2)c1 | inactive |
| CN(C)S(=O)(=O)c1cccc(-c2csc(N/N=C/c3ccco3)n2)c1 | inactive |
| Cc1cc(=O)n(Cc2ccccc2)c2ccccc12 | inactive |
| COc1ccc(CNC(=O)CCn2c(=O)oc3ccccc32)c(OC)c1 | inactive |
| CC1(c2ccc(OC(F)F)cc2)NC(=O)N(CC(=O)Nc2cccc(S(N)(=O)=O)c2)C1=O (stereo not drawn) | inactive |
| CCCn1nc(C(=O)NC2CCCC2)c2ccccc2c1=O | inactive |
| O=c1[nH]nc(-c2ccccc2)c2ccccc12 | inactive |
| COc1ccc(CCN(C)C(=O)COc2cccc(-n3cnnn3)c2)cc1OC | inactive |
| CNc1nc(OCC#N)nc(N2CCCCC2)n1 | inactive |
| Cc1ccc(-n2nnnc2SCc2ccc(C(=O)O)cc2)cc1C | inactive |
| C=CCNC(=S)Nc1ccc2cn[nH]c2c1 | inactive |
| O=S(=O)(N1CCOCC1)n1c(Cc2ccccc2)nc2ccccc21 | inactive |
| CCN(CC(=O)Nc1ccccc1OC)C(=O)C1CCCC1 | inactive |
| O=C(Nc1ccc(F)cc1)N1CCCCN2[C@@H](CO)[C@@H](c3ccc(C#Cc4ccccc4)cc3)[C@@H]2C1 | inactive |
| COc1ccc(C2=Nn3c(nnc3-c3ccccc3OC)SC2)cc1OCC1CC1 | inactive |
| COc1ccc(C2=NN(C(=O)CCCC(=O)O)C(c3cccs3)C2)cc1OC (stereo not drawn) | inactive |
| O=c1[nH]nc(-c2cccs2)c2ccccc12 | inactive |
| CCCc1cc(=O)n2[nH]c(C)c(-c3ccc(Cl)cc3)c2n1 | inactive |
| COc1ccc(NC(=O)c2csc(C)c2)cc1OC | inactive |

| SMILES | outcome |
| --- | --- |
| CCN1CCN(c2ccc(S(=O)(=O)N3CCCCC3)cc2NC(=O)c2cc3ccccc3o2)CC1 | inactive |
| CCNC(=O)C1(C)CCCN1C(=O)c1cc(OC)c(OC)c(OC)c1 (stereo not drawn) | inactive |
| COc1ccc(Nc2c3c(nc4ccccc24)CCC3)cc1 | inactive |
| O=C(O)COc1ccccc1-c1ccccc1 | inactive |
| COc1ccc(/C=N/NC(=O)CN(C2=NS(=O)(=O)c3ccccc32)c2ccccc2)cc1OC | inactive |
| CCN(c1ccccc1)c1nc(Cl)nc2c1cnn2C | inactive |
| COCCNC(=O)c1cc2c(c(-c3cccc(C#Cc4ccc(OC)c(OC)c4)c3)n1)[C@H](CCO)N(S(=O)C(C)(C)C)C2 (stereo partly drawn) | inactive |
| COc1ccc(C(=O)C2CCCN(C(=O)c3n[nH]c4c3CCCC4)C2)cc1OC (stereo not drawn) | inactive |
| Cn1c(=O)[nH]c(=O)c2c1nc(N1CCCCC1)n2C/C=N/Nc1ccc(C(=O)O)cc1 | inactive |
| Cc1cc(-c2ccc(S(=O)(=O)N3CCN(C)CC3)s2)on1 | inactive |
| Cc1cccc(C)c1NC(=O)NC1CCc2ccccc21 (stereo not drawn) | inactive |
| COC(=O)c1ccc(C)c(-n2c(=O)n(Cc3ccccc3)c(=O)c3[nH]cnc32)c1 | inactive |
| COC(=O)c1scc(C)c1NC(=O)CC1NCCNC1=O (stereo not drawn) | inactive |
| O=C(c1ccccc1)c1ccc2ccccc2n1 | inactive |
| COc1ccc(CCNC(=O)NS(=O)(=O)c2ccc(C)cc2)cc1OC | inactive |
| COc1cc2c(cc1OC)C(CSc1ccccc1C(=O)O)=NC(C)(C)C2 | inactive |
| Cc1cccc2[nH]c3c(N4CC=C(c5ccc(F)cc5)CC4)ncnc3c12 | inactive |
| COc1cc(C)c(C)cc1S(=O)(=O)N1CCCCC1c1cccnc1 (stereo not drawn) | inactive |
| C[C@@H]1CC2=C(C(=O)OC(C)(C)O2)[C@H](c2ccc(F)cc2)O1 | inactive |
| CCCCn1c(=O)n(C)c(=O)c2c3c(sc21)COC(C)(C)C3 | inactive |
| CCOC(=O)c1csc(-c2ccc(OC)c(OC)c2)n1 | inactive |
| COc1ccc(-c2cc(C(=O)N3CCCCCC3)no2)cc1OC | inactive |
| C[C@@H]1CN([C@H](C)CO)C(=O)CCCn2cc(nn2)CO[C@H]1CN(C)S(=O)(=O)c1cccs1 | inactive |

| SMILES | outcome |
| --- | --- |
| CCOc1ccc(-c2noc(CCC(=O)NC)n2)cc1OCC | inactive |
| CCOc1cc(C(=O)N(C)CC(=O)Nc2cccc3ccccc23)ccc1OC | inactive |
| COc1cc2c(cc1OC)-c1cc(Nc3ccccc3C)nc(=O)n1CC2 | inactive |
| CCOc1ccc(CCNC(=O)COC(=O)c2ccc(C)s2)cc1OCC | inactive |
| COc1ccc(C(=O)C2CCCN(Cc3cccn3-c3nccs3)C2)cc1OC (stereo not drawn) | inactive |
| CN(C)C(=O)c1ccc(-c2ccc([C@@H]3[C@@H](CO)N4C(=O)CN(C(=O)C5CC5)C[C@@H]34)cc2)cc1 | inactive |
| Cc1c(O)cnc2nn(-c3ccccc3)c(=N)n12 | inactive |
| CCOC(=O)Cc1cc(=O)n2[nH]c(-c3ccc(C)cc3)cc2n1 | inactive |
| CC(C)Oc1ccc(Br)cc1C(=O)N/N=C/c1c[nH]c2ccccc12 | inactive |
| CN(C)c1ccc(/C=N/NC(=O)c2ccccc2Cl)cc1 | inactive |
| CCNc1nc(Oc2ccc(C#N)cc2)cc(C(F)(F)F)n1 | inactive |
| COc1ccc2oc(-c3ccncc3)cc(=O)c2c1 | inactive |
| O=C(Nc1ccc(NC(=O)c2cccs2)cc1)c1ccc2c(c1)OCO2 | inactive |
| O=C(Nc1ccc2oc(-c3cccnc3)nc2c1)c1ccc2c(c1)OCCO2 | inactive |
| CCNc1nc(NCC)nc(N(C#N)C(C)C)n1 | inactive |
| O=C(NC1CCCC1)c1ccc(Cl)c(S(=O)(=O)N2CCOCC2)c1 | inactive |
| COc1ccc(C(=O)N2CCc3cc(OC)c(OC)cc3C2c2ccc(OC)c(OC)c2)cc1OC (stereo not drawn) | inactive |
| O=C(NCc1cccnc1)c1cccc(S(=O)(=O)NCc2ccccc2)c1 | inactive |
| COc1ccc(C(=O)Nc2ccccc2C(=O)NCc2cccnc2)cc1OC | inactive |
| Clc1ccc(-c2cc(CN3CCOCC3)no2)cc1 | inactive |
| Cc1cc(C)n(CC(=O)n2c3ccccc3c3ccccc32)n1 | inactive |
| O=C(c1cccs1)N(Cc1ccc(Cl)cc1)C1CCS(=O)(=O)C1 (stereo not drawn) | inactive |
| COc1ccc(C(=O)OCC(=O)NC(=O)NC2CCCC2)cc1OC | inactive |

| SMILES | outcome |
| --- | --- |
| O=C(Nc1ccccc1)Nc1nnc(-c2cccs2)s1 | inactive |
| O=C(O)c1ccc(-n2nnnc2SCc2ccccc2F)cc1 | inactive |
| O=C(c1ccco1)N(Cc1ccc(Cl)cc1)C1CCS(=O)(=O)C1 (stereo not drawn) | inactive |
| O=C(COc1ccccc1Cl)NNC(=O)c1ccc2nc[nH]c2c1 | inactive |
| COc1ccccc1N(CC(=O)NCC1CCCO1)C(=O)CNS(=O)(=O)c1ccc(Cl)cc1 (stereo not drawn) | inactive |
| Cc1cc(C)cc(N(C(=O)C(F)(F)F)C(C(=O)NC2CCCCC2)c2cccs2)c1 (stereo not drawn) | inactive |
| O=C(NCc1ccccn1)c1ccccc1OCc1ccc(Cl)cc1Cl | inactive |
| COc1ccc2oc(=O)c(C(=O)NCc3ccccn3)cc2c1 | inactive |
| CC1CCC(NC(=O)C2COc3ccccc3O2)CC1 (stereo not drawn) | inactive |
| CCCCOC(=O)c1cc(-c2ccc(/C=N/n3cnnc3)o2)ccc1Cl | inactive |
| C=CCc1ccc(OCCOc2ccc(/C=N/n3cnnc3)cc2OCC)c(OC)c1 | inactive |
| N#Cc1c(-c2ccco2)cc(C2CC2)nc1N | inactive |
| COc1cc2c(cc1OC)C(Nc1ccccc1)=NC(C)(C)C2 | inactive |
| O=C(NCC1(O)CCCCC1)C1CCC(=O)N(Cc2ccccc2F)C1 (stereo not drawn) | inactive |
| NC1=NC(=O)C(Cc2ccc(F)cc2)S1 (stereo not drawn) | inactive |
| COc1cc(OC)c(OC)cc1/C=N/n1c(C)nc2ccccc2c1=O | inactive |
| O=C1Nc2cnc(Cl)nc2Nc2ccccc21 | inactive |
| COc1ccc(-c2cc(C(=O)N(C)Cc3ccc(OC)c(OC)c3OC)c3ccccc3n2)cc1OC | inactive |
| COc1ccc(CN(C)C(=O)c2cc(-c3ccc(OC)c(OC)c3)nc3ccccc23)c(OC)c1 | inactive |
| COc1ccc(F)cc1C(=O)C1CCCN(C(=O)c2ccc(C(C)=O)s2)C1 (stereo not drawn) | inactive |
| Clc1ccc(OCCn2ccnc2)c(Cl)c1 | inactive |
